# Assay results published in PubChem BioAssay (EPA / NIEHS).
# Records with an inconclusive call do not appear. Active and inactive are the calls of the source. How the source made its calls: active means hit-call score of the fitted dose curve at least 0.9, where 1 is the maximum; inconclusive means response in the unintended direction; inactive means score below 0.9.
# Legend:
# [1] = target: Nucleoli Translocation, AR (gene 367) (UniProt P10275); test: UPITT_HCI_U2OS_AR_TIF2_Nucleoli_Agonist: University of Pittsburgh U2OS Androgen Receptor-Transcriptional Intermediary Factor 2 (AR-TIF2) Agonism High Content Imaging Assay for Nucleoli Translocation (AID 2283998)
# Summary of the method: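 U2OS cells expressing RFP-tagged human AR and GFP-tagged TIF2; red fluorescence in nucleoli quantified by high-content imaging. Primary screen at 20 uM final (0.2% DMSO); concentration-response 0.195–50 uM (0.5% DMSO), fitted upward versus DMSO.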
# [2] = target: Ratio of Nucleoli Translocation and Cytoplasm, AR (gene 367) (UniProt P10275); test: UPITT_HCI_U2OS_AR_TIF2_Nucleoli_Cytoplasm_Ratio_Agonist: University of Pittsburgh U2OS Androgen Receptor-Transcriptional Intermediary Factor 2 (AR-TIF2) Agonism High Content Imaging Assay for Ratio of Nucleoli Translocation and Cytoplasm (AID 2284000);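 further: hits raise the red nucleolar to cytoplasm ratio above vehicle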
# Summary of the method: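 U2OS cells expressing RFP-tagged human AR and GFP-tagged TIF2 were imaged by high-content fluorescence microscopy. The endpoint is the ratio of nucleolar to cytoplasmic red fluorescence, fitted for gain of signal relative to DMSO. Concentration-response spanned 0.195 to 50 uM final (0.5% DMSO).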
# [3] = target: Nucleoli Translocation, AR (gene 367) (UniProt P10275); test: UPITT_HCI_U2OS_AR_TIF2_Nucleoli_Antagonist: University of Pittsburgh U2OS Androgen Receptor-Transcriptional Intermediary Factor 2 (AR-TIF2) Antagonism High Content Imaging Assay for Nucleoli Translocation (AID 2283997)
# Summary of the method: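 U2OS cells expressing RFP-tagged human AR and GFP-tagged TIF2 were imaged by high-content fluorescence microscopy for red AR signal in the nucleolar region. Compounds were screened at 20 uM final (0.2% DMSO), with activity fitted relative to DHT as baseline.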
# [4] = TOX21_TR_RXR_BLA_Antagonist_Followup_viability: Viability Assessment in the Tox21 Thyroid Hormone Receptor beta Retinoid X Receptor alpha (RXRa) Antagonism Beta-lactamase (BLA) Follow-Up Assay (AID 2283979)
# Summary of the method: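 RXRa-UAS-bla HEK293T cells seeded 2,500/well in phenol red-free DMEM with 2% charcoal-stripped FBS, attached 5 h, then exposed to compounds at 11 concentrations in triplicate for 16 h at 37C/5% CO2. Viability read by CellTiter-Glo ATP luminescence; bidirectional fit versus DMSO.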
# [5] = target: Ratio of Nucleoli Translocation and Cytoplasm, AR (gene 367) (UniProt P10275); test: UPITT_HCI_U2OS_AR_TIF2_Nucleoli_Cytoplasm_Ratio_Antagonist: University of Pittsburgh U2OS Androgen Receptor-Transcriptional Intermediary Factor 2 (AR-TIF2) Antagonism High Content Imaging Assay for Ratio of Nucleoli Translocation and Cytoplasm (AID 2283999);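 further: antagonists lower the DHT-driven ratio of nucleolar to cytoplasmic red signal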
# Summary of the method: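 U2OS cells co-expressing RFP-tagged human AR and GFP-tagged TIF2, antagonist mode with DHT as baseline. Nucleolar-to-cytoplasmic red fluorescence ratio imaged by high-content microscopy; final compound 20 uM (0.2% DMSO) primary, 0.195–50 uM (0.5% DMSO) concentration-response.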
# [6] = target: Retinoic acid receptor RXR-alpha (Homo sapiens) (UniProt P19793); test: TOX21_TR_RXR_BLA_Agonist_Followup_ratio: Tox21 Thyroid Hormone Receptor beta Retinoid X Receptor alpha (RXRa) Agonism Beta-lactamase (BLA) Follow-Up Assay, Ratio (AID 2283968)
# Summary of the method: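 RXRa-UAS-bla HEK293T cells, 5 h attachment at 37C/5% CO2, then 11 concentrations in triplicate for 16 h; 9-cis retinoic acid positive control. FRET-B/GCCF4-AM substrate 2 h at room temperature; 460:530 nm ratio, fitted for gain versus DMSO.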
# Nucleoli Translocation, AR (gene 367), sequence (P10275 whole entry, looked up): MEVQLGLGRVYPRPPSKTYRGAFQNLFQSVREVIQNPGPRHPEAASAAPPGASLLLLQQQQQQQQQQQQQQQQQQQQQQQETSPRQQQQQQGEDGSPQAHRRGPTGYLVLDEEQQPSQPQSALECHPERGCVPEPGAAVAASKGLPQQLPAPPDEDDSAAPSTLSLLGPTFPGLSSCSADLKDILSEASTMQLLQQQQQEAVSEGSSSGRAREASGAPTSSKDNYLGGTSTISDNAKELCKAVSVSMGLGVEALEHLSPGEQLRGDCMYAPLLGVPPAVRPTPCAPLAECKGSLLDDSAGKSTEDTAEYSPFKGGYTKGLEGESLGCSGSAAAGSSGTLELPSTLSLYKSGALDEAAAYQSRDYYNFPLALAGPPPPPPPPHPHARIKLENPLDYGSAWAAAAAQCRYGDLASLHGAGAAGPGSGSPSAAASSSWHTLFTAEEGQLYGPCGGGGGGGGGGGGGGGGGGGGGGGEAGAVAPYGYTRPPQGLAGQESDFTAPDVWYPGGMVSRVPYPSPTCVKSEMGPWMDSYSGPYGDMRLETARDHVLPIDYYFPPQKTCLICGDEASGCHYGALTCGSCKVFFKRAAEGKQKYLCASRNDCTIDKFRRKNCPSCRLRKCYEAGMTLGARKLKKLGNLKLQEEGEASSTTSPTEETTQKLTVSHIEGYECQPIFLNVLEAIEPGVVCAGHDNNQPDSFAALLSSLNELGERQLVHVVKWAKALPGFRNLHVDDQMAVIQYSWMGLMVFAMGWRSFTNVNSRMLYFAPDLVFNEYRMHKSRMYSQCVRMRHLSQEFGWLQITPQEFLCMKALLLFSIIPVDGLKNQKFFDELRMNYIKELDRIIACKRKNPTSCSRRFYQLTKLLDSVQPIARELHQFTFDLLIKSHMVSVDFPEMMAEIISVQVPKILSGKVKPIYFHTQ
# Ratio of Nucleoli Translocation and Cytoplasm, AR (gene 367), sequence (P10275 whole entry, looked up): as above
# Retinoic acid receptor RXR-alpha (Homo sapiens), sequence (P19793 whole entry, looked up): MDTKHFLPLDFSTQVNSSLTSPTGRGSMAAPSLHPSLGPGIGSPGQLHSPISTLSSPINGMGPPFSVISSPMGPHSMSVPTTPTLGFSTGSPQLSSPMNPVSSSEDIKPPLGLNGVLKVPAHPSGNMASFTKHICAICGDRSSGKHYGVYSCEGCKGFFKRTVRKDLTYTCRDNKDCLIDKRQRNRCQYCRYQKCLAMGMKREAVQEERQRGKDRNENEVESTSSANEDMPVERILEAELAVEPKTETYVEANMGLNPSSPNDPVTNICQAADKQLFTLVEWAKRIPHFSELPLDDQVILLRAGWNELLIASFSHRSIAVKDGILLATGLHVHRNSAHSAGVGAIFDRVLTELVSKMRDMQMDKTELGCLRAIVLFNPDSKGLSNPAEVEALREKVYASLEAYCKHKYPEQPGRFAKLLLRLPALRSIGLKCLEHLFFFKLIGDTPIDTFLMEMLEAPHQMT
structure (smiles),measurement,setting,value
CC(=O)Oc1ccccc1C(=O)O,outcome,[1],inactive
same,outcome,[2],inactive
CC(C)(C)c1cc(O)c(C(C)(C)C)cc1O,outcome,[3],inactive
same,outcome,[1],inactive
same,outcome,[2],inactive
O=c1[nH]cc(F)c(=O)[nH]1,outcome,[4],inactive
Cc1nc(-c2ccc3c(c2)CCN(CCC2CCC(NC(=O)/C=C/c4ccc(F)cc4)CC2)CC3)no1 (configuration not stated),outcome,[3],inactive
same,outcome,[1],inactive
same,outcome,[5],inactive
same,outcome,[2],inactive
Cc1cccc(C)c1O,outcome,[3],inactive
same,outcome,[1],inactive
same,outcome,[5],inactive
COc1ccc(C)cc1N,outcome,[3],inactive
same,outcome,[5],inactive
COc1cc(/C=C/C(=O)CC(=O)/C=C/c2ccc(O)c(OC)c2)ccc1O,outcome,[1],inactive
same,AC50,[5],5.79 µM (active)
same,outcome,[2],inactive
CCOc1ccc2c(c1)C(C)=CC(C)(C)N2,AC50,[3],50 µM (active)
same,outcome,[1],inactive
same,outcome,[5],inactive
same,outcome,[2],inactive
CN[C@H]1CC[C@@H](c2ccc(Cl)c(Cl)c2)c2ccc(S(N)(=O)=O)cc21,AC50,[3],50 µM (active)
same,AC50,[1],12.8 µM (active)
same,outcome,[5],inactive
same,outcome,[2],inactive
Cc1cccc(Nc2cc(Cl)nc(SCC(=O)O)n2)c1C,outcome,[2],inactive
Cc1cc(NC(=O)C(=O)O)cc(C)c1Oc1ccc(O)c2c1CCC2,AC50,[6],21.6 µM (active)
same,outcome,[5],inactive
same,outcome,[2],inactive
Cc1ccc(N(C)C)cc1,outcome,[3],inactive
same,outcome,[1],inactive
same,outcome,[5],inactive
same,outcome,[2],inactive
O=C(O)Cc1ccccc1Nc1c(Cl)cccc1Cl,outcome,[3],inactive
same,outcome,[1],inactive
same,outcome,[5],inactive
same,outcome,[2],inactive
COc1ccc(S(=O)(=O)N2C(=O)[C@@](c3ccccc3OC)(N3C[C@H](O)C[C@H]3C(=O)N(C)C)c3cc(Cl)ccc32)c(OC)c1,outcome,[3],inactive
same,outcome,[1],inactive
same,outcome,[5],inactive
same,outcome,[2],inactive
